“And” between values parts separate entries of the source, which are not always exact repeats. Identical values can stand only once. Records with an inconclusive call do not appear. The source made the active and inactive calls. Unless noted, the call rests on the fitted dose curve; in most records, active means well fitted curve in the direction sought with a large enough effect in the repeat runs; inconclusive means weak or mixed curves; inactive means no such curve, though single readings can be large; an effect the other way counts as inactive or inconclusive.

Assay [1] in a line: qHTS assay for small molecule agonists of the p53 signaling pathway (AID 651631; calls by dose curve; further: nearly all actives have a fitted effect of over 15% in size; further: potency means the concentration at half of the fitted maximal effect). In a few lines:
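Fluorescence intensity from cleaved LiveBLAzer B/G substrate (2 h, room temperature) served as the signal. Beforehand, HCT-116 reporter cells bearing p53 response elements were treated 16 h at 37 °C with DMSO-dissolved compounds.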
(In general: In qHTS, concentration-response curves come from the screen itself.)

A short description of assay [2]: qHTS assay for small molecule agonists of the p53 signaling pathway - cell viability (AID 651633; calls by dose curve; further: nearly all actives have a fitted effect of over 30% in size; further: potency means the concentration at half of the fitted maximal effect). In a few lines:
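p53RE-bla cells were treated with compound for 16 hours at 37 C. Cytotoxicity was then measured as CellTiter-Glo luminescence after 30 min at room temperature.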

A short description of assay [3]: qHTS assay for small molecules that induce genotoxicity in human embryonic kidney cells expressing luciferase-tagged ATAD5 - cell viability (AID 651634; calls by dose curve; further: nearly all actives have a fitted effect of over 25% in size; further: potency means the concentration at half of the fitted maximal effect). The method in brief:
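Quantitative high-throughput format. HEK293T cells expressing ATAD5 fused to luciferase were plated at 2,000 cells/well and treated 15.5 hr with compound versus DMSO. Viability was determined by fluorescent live-cell protease substrate, 30 min at 37C.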

Assay [4] is described as follows: qHTS assay for small molecule disruptors of the mitochondrial membrane potential - cell viability (AID 720634; calls by dose curve; further: nearly all actives have a fitted effect of over 20% in size; further: potency means the concentration at half of the fitted maximal effect). The method in brief:
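Same-well counter-screen: following the MMP dye addition, CellTiter-Glo was added to 1 hr compound-treated HepG2 cells and luminescence read after 30 min at room temperature.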

Assay [5] in a line: qHTS assay to test for compound auto fluorescence at 590 nm (red) in HepG2 cells (AID 720674). The method in brief:
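Fluorescence at 590 nm emission following 540 nm excitation was recorded from HepG2 wells one hour after compound transfer, with DMSO-only wells as vehicle and Rose Bengal sodium equivalency as the scale.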

Assay [6] in a line: qHTS assay to test for compound auto fluorescence at 535 nm (green) in HepG2 cells (AID 720675).
The nature of assay [7]: qHTS assay to test for compound auto fluorescence at 460 nm (blue) in HEK293 cells (AID 720678). The method in brief: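 Triamterene serves as the blue fluorophore standard. Compound signal at 405/460 nm is read in HEK293 wells (2,000 cells, 10% dialyzed FBS) after overnight treatment at 37C.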
Assay [8] can be described thus: qHTS assay to test for compound auto fluorescence at 590 nm (red) in HEK293 cells (AID 720679). In a few lines: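 We plated HEK293 cells in 10% dialyzed FBS medium, let them adhere for 4-5 hr, then added 23 nL compound. Overnight at 37C and 5% CO2 preceded fluorescence measurement at 540/590nm.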
The nature of assay [9]: qHTS assay for small molecules that induce genotoxicity in human embryonic kidney cells expressing luciferase-tagged ATAD5 (AID 651632). Further: nearly all actives have a fitted effect of over 15% in size. Further: potency means the concentration at half of the fitted maximal effect. The method in brief:
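Test compounds were delivered by pin tool onto HEK293T reporter cells (2,000/well) expressing ATAD5 fused to luciferase. After 16 hr at 37C, 5% CO2, Amplite was added for 30 min at room temperature and luminescence was measured.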

The nature of assay [10]: qHTS assay for small molecule disruptors of the mitochondrial membrane potential (AID 720635). Further: potency means the concentration at half of the fitted maximal effect. In a few lines: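 HepG2 cells exposed to compound 1 hr at 37C, then Mito-MPS dye 30 min. Ratio read of aggregate (540/590 nm) versus monomer (490/535 nm) fluorescence.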
On the % scale 0 is the no-effect control and ±100 the full control effect.

With `C=CCc1ccc2c(c1)OCO2`, the Potency result in [1], in assay [2], in assay [3] and in [4] was “inactive” in each case. Moreover, the outcome in assay [5], in [6], in assay [7] and in [8] was inactive.
Take `COc1ccc(C=O)cc1`: the Potency result in [1], in assay [9], in assay [2], in assay [3] and in assay [4] was “inactive” throughout. Moreover, the outcome in [5], in assay [6], in assay [7] and in [8] was inactive.
Consider `O=C(O)C(F)(F)C(F)(F)C(F)(F)C(F)(F)C(F)(F)C(F)(F)C(F)(F)F`, for which the Potency entry in assay [1], in [9], in [2], in assay [3] and in [4] was “inactive” in each case. The call in assay [5], in assay [6], in assay [7] and in assay [8] was inactive.
Take `CC(C)c1ccc(CO)cc1`: the Potency entry in [1], in assay [9], in assay [2], in [3] and in assay [4] was “inactive” throughout. The molecule was classed as inactive in assay [5], in assay [6], in assay [7] and in assay [8].
For the molecule `O=C(O)CC[N+](=O)[O-]`, the Potency result in assay [1], in assay [2], in assay [3], in [4] and in [10] was “inactive” in each case. The molecule was called inactive in assay [5], in assay [6], in assay [7] and in assay [8].
As to `CCOC(=S)S`, the Potency result in assay [1], in assay [2], in assay [3], in assay [4] and in assay [10] was “inactive” throughout. In addition, the call in assay [5], in assay [6], in assay [7] and in assay [8] was inactive.
As to `N[C@@H](Cc1ccc(N(CCCl)CCCl)cc1)C(=O)O`, in assay [1], the Potency was 13.3 µM (active) and 26.2 µM (active). For the same molecule, the Potency result in assay [9], in assay [2], in [3] and in assay [4] was “inactive” throughout. For the same molecule, the call in assay [5], in [6], in [7] and in [8] was inactive.
Regarding `Clc1nc(Cl)nc(Cl)n1`, the Potency entry in [1], in [9], in assay [2], in assay [3], in [4] and in [10] was “inactive” throughout. Further, the call in [5], in [6], in assay [7] and in assay [8] was inactive.
As for `Oc1cc(Cl)ccc1Oc1ccc(Cl)cc1Cl`, the Potency entry in assay [1] and in assay [9] was “inactive” in each case. For the same molecule, the Potency was 3.95 µM (active) in [2]; 11.1 µM (active) in [4]; 4.22 µM (active) and 352 nM (active) in assay [10]. The molecule was called inactive in assay [5], in assay [6], in assay [7] and in assay [8].
As to `CCc1cccc(CC)c1N(COC)C(=O)CCl`, the Potency entry in assay [9], in assay [2], in assay [3] and in assay [4] was “inactive” throughout. The call in assay [5], in assay [6], in assay [7] and in assay [8] was inactive.
Take `N#Cc1cc(Br)c(O)c(Br)c1`: the Potency result in [9], in assay [2] and in assay [3] was “inactive” in each case. The Potency was 11.7 µM (active) in [4]; 13.7 µM (active) and 4.17 µM (active) in [10]. For the same molecule, the molecule was called inactive in assay [5], in [6], in [7] and in [8].
Consider `O=S(=O)(Oc1ccc(Cl)cc1)c1ccc(Cl)cc1`, for which the Potency result in [9], in assay [2], in assay [3] and in assay [4] was “inactive” in each case. Besides, in assay [10], the Potency is 31 µM (active) and 12.2 µM (active). Also, the outcome in assay [5], in assay [6], in [7] and in [8] was inactive.
`C=C(C)[C@H]1Cc2c(ccc3c2O[C@@H]2COc4cc(OC)c(OC)cc4[C@@H]2C3=O)O1`: the Potency result in [9] was “inactive”. Besides, the Potency is 139 nM (active) and 486 nM (active) in [3]; 11.9 µM (active) and 31 µM (active) and 12.2 µM (active) in assay [4]; 15 µM (active) and 31 µM (active) and 4.86 µM (active) in assay [10]. The molecule was called inactive in [5], in [6], in assay [7] and in [8].
Take `CC(C)(c1cc(Cl)c(O)c(Cl)c1)c1cc(Cl)c(O)c(Cl)c1`: the Potency result in [9], in assay [3] and in assay [4] was “inactive” in each case. Besides, the Potency in [2] is 61.1 µM (active); in assay [10] it was 2.43 µM (active) and 2.73 µM (active). The molecule was classed as inactive in assay [5], in assay [6], in assay [7] and in assay [8].
Turning to `c1cc(OCC2CO2)ccc1Cc1ccc(OCC2CO2)cc1` (centres undefined), the Potency entry in assay [9], in assay [3] and in [4] was “inactive” each time. In assay [2], the Potency is 54.7 µM (active). In addition, the outcome in assay [5], in assay [6], in assay [7] and in assay [8] was inactive.
Turning to `CCCCCCCCC(=O)NCc1ccc(O)c(OC)c1`, the Potency result in assay [9], in assay [2], in assay [3] and in assay [4] was “inactive” each time. In addition, the result in assay [5], in [6], in assay [7] and in [8] was inactive.
In the case of `c1ccc(-c2cccc(-c3ccccc3)c2)cc1`, the Potency result in assay [1] and in assay [2] was “inactive” throughout. Besides, the outcome in assay [5], in assay [6], in [7] and in assay [8] was inactive.
Regarding `Nc1ccc(-c2ccc(N)c(N)c2)cc1N`, the Potency result in [9], in [3] and in assay [4] was “inactive” each time. Moreover, the Potency in [2] is 48.6 µM (active); in assay [10] it was 216 nM (active) and 7.7 µM (active). The result in assay [5], in [6], in assay [7] and in assay [8] was inactive.
For the molecule `Oc1ccc(-c2ccccc2)cc1`, the Potency entry in assay [9], in [2] and in [3] was “inactive” each time. In addition, the Potency in assay [4] was 53.8 µM (active) and 48.6 µM (active); in [10] it was 24 µM (active) and 13.7 µM (active). The call in assay [5], in [6], in assay [7] and in assay [8] was inactive.
For `CCC(C)c1ccc(O)cc1` (centres undefined), the Potency entry in assay [9], in assay [2], in assay [3] and in assay [4] was “inactive” each time. Besides, the Potency in assay [10] was 27.6 µM (active) and 24.3 µM (active). Further, the call in [5], in assay [6], in [7] and in [8] was inactive.
With `Cc1ccc2c(c1N)C(=O)c1ccccc1C2=O`, the Potency is 13.5 µM (active) and 9.69 µM (active) in [9]; 12.2 µM (active) in [3]; 480 nM (active) and 386 nM (active) in assay [10]. Further, the Potency entry in assay [2] was “inactive”. For the same molecule, the outcome in assay [5], in assay [6], in assay [7] and in assay [8] was inactive.
As to `N#CC(Br)Br`, the Potency result in assay [9], in assay [2], in [3], in assay [4] and in [10] was “inactive” in each case. Besides, the result in [5], in [6], in assay [7] and in assay [8] was inactive.
As to `CC(C)=CC1C(C(=O)OCc2coc(Cc3ccccc3)c2)C1(C)C` (centres undefined), the Potency result in [9], in assay [2] and in [3] was “inactive” in each case. Besides, the Potency in [10] is 48.6 µM (active) and 61.1 µM (active). The molecule was classed as inactive in assay [5], in assay [6], in [7] and in [8].
Consider `Cc1cc(C)cc(C)c1`, for which the Potency entry in [9], in [3], in assay [4] and in [10] was “inactive” each time. Further, the outcome in [5], in assay [6], in assay [7] and in [8] was inactive.
Turning to `Oc1cc(Cl)c(Cl)cc1Cl`, the Potency result in assay [9], in [2] and in assay [3] was “inactive” in each case. The Potency in assay [10] is 5.96 µM (active) [middle of 4 runs]. Further, the molecule was called inactive in assay [5], in [6], in assay [7] and in assay [8].

(Values after PubChem BioAssay (Tox21).)
